Assays:
Assay in all cases: DAPPL (digital affinity profiling via proximity ligation, sequencing); 10 mM Tris-HCl pH 7.5, 50 mM NaCl, 1 mM DTT, 4% glycerol, room temperature, 30 min; GST-TFs on glutathione beads, 16-mer random dsDNA library, 0.1% formaldehyde crosslink after washing; high values mean tight binding
[1] = target: T1, FEV (Homo sapiens, UniProt Q99581 1-238); settings: protein: recombinant; tags: N-terminal GST; dsDNA, one strand shown
T1 sequence: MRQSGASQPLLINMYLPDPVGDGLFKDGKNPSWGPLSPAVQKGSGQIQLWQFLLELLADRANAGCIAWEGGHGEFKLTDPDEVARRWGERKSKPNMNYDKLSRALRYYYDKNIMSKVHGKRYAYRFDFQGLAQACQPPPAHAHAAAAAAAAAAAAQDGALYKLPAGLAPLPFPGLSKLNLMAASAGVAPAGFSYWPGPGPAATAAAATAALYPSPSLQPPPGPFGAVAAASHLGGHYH
How it was run: (§1)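 Binding signal is defined as a hexamer's read frequency for one factor over its frequency for the tag-only sample. To obtain reads, GST-fused human transcription factors were expressed in yeast, captured on glutathione beads, barcoded with DNA and pooled with that sample. Pools met 200 nmole of a 16-mer random double-stranded DNA library in Tris/NaCl/DTT/glycerol buffer for 30 min at room temperature before washing, 0.1% formaldehyde crosslinking, proximity ligation (BsaI/T4 ligase, 1 h, 37 °C), PCR and Illumina NextSeq500 sequencing.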

[2] = target: ETV5 (Homo sapiens, UniProt P41161 1-510); settings: protein: recombinant; tags: N-terminal GST; dsDNA, one strand shown
Sequence of ETV5 (P41161 whole entry): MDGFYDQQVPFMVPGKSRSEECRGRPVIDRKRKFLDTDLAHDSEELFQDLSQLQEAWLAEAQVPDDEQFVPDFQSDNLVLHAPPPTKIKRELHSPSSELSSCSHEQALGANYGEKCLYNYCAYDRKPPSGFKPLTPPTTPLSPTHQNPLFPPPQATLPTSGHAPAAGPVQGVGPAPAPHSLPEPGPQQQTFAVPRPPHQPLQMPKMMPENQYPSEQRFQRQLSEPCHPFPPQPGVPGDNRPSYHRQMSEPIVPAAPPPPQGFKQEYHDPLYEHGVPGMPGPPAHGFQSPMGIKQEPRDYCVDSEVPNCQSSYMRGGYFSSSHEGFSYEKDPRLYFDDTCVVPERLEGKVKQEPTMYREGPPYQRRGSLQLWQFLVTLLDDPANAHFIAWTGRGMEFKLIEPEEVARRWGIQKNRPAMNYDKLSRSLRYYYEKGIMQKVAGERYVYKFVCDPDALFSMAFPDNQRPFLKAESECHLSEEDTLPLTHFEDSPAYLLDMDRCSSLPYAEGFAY
How it was run: as §1

[3] = target: HSF1 (Homo sapiens, UniProt Q00613 1-529); settings: protein: recombinant; tags: N-terminal GST; chain copies: 3; dsDNA, one strand shown
Sequence of HSF1 (Q00613 whole entry): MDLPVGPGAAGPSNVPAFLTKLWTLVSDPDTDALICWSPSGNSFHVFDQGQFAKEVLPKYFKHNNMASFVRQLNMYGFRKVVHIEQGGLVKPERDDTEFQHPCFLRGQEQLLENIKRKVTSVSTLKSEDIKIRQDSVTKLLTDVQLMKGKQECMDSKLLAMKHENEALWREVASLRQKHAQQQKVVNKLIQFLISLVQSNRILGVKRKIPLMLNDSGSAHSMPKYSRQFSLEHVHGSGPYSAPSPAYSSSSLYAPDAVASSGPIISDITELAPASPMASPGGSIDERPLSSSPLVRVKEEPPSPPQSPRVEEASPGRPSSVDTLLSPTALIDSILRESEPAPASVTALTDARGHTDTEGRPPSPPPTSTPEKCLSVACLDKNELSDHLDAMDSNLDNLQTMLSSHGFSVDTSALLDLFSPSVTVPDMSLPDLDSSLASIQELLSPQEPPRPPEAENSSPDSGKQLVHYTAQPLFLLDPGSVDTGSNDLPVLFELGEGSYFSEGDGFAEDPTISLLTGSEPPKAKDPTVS
How it was run: as §1

[4] = target: T2, SPIC (Homo sapiens, UniProt Q8N5J4 1-248); settings: protein: recombinant; tags: N-terminal GST; dsDNA, one strand shown
T2 sequence: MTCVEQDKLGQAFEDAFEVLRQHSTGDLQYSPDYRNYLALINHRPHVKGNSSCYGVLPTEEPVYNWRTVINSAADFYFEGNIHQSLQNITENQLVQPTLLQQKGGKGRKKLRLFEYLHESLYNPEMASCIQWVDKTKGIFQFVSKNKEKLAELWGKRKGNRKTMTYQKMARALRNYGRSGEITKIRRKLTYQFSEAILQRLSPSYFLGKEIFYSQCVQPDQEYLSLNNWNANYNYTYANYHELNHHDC
How it was run: as §1

[5] = target: ELF4 (Homo sapiens, UniProt Q99607 1-663); settings: protein: recombinant; tags: N-terminal GST; dsDNA, one strand shown
Sequence of ELF4 (Q99607 whole entry): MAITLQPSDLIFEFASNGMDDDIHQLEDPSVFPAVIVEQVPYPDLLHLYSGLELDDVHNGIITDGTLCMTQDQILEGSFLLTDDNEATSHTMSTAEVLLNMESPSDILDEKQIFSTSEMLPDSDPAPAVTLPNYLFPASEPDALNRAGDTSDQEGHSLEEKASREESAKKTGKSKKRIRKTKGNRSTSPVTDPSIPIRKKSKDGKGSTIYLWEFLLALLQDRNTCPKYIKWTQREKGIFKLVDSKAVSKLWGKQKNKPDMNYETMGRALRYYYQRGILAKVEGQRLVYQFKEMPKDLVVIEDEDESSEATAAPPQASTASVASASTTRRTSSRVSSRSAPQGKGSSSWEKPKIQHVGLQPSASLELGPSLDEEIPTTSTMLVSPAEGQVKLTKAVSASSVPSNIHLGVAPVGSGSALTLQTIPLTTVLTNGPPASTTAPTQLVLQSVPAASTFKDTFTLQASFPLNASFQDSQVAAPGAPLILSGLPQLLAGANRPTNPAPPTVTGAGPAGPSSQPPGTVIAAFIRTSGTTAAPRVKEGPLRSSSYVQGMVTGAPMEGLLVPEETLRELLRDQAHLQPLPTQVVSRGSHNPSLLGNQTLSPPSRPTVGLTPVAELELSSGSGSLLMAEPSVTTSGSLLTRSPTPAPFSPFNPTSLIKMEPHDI
How it was run: as §1

[6] = target: T3, ELK4 (Homo sapiens, UniProt P28324-2 1-405); settings: protein: recombinant; tags: N-terminal GST; dsDNA, one strand shown
T3 sequence: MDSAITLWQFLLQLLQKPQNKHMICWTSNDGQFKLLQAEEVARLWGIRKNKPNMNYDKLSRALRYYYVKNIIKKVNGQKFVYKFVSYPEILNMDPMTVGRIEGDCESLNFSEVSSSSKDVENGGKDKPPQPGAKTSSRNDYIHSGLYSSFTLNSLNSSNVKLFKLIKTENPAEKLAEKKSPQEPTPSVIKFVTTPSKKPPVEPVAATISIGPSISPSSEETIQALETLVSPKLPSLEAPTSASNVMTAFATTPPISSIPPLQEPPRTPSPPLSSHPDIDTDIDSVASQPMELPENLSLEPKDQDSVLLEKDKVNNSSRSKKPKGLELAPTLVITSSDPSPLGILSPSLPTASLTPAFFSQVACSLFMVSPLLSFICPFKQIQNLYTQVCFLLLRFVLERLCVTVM
How it was run: as §1

[7] = target: T4, ETV2 (Homo sapiens, UniProt O00321 1-342); settings: protein: recombinant; tags: N-terminal GST; dsDNA, one strand shown
T4 sequence: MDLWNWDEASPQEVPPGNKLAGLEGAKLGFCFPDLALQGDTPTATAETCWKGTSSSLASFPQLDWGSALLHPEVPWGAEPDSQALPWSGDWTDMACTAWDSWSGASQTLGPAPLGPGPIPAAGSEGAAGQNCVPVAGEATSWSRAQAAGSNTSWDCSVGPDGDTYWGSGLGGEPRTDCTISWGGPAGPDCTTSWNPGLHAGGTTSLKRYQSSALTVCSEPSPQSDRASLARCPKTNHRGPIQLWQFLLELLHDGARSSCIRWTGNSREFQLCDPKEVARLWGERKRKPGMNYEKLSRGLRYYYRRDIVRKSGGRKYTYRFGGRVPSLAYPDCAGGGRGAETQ
How it was run: as §1

[8] = target: T5, ELF3 (Homo sapiens, UniProt P78545 1-371); settings: protein: recombinant; tags: N-terminal GST; dsDNA, one strand shown
T5 sequence: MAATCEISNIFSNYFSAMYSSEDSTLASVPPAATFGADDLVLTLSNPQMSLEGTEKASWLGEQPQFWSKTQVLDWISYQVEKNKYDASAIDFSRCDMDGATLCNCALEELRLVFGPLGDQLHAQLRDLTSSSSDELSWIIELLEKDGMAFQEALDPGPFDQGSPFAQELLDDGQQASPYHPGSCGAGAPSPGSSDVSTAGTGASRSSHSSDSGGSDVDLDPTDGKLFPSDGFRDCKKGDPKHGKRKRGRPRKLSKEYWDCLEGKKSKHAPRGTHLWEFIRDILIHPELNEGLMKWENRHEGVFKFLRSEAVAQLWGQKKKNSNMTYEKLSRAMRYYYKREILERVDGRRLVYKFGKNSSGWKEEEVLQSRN
How it was run: as §1

[9] = target: CRX (Homo sapiens, UniProt O43186 1-299); settings: protein: recombinant; tags: N-terminal GST; dsDNA, one strand shown
Sequence of CRX (O43186 whole entry): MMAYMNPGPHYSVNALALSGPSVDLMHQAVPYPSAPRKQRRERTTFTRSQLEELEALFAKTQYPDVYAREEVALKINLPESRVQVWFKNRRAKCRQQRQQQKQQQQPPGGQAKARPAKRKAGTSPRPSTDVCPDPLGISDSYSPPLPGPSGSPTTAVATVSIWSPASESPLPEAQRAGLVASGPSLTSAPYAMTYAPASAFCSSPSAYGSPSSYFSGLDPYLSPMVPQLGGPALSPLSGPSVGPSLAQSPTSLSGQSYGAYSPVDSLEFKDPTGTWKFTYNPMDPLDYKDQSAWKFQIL
How it was run: as §1

[10] = target: ETV1 (Homo sapiens, UniProt P50549 1-477); settings: protein: recombinant; tags: N-terminal GST; dsDNA, one strand shown
Sequence of ETV1 (P50549 whole entry): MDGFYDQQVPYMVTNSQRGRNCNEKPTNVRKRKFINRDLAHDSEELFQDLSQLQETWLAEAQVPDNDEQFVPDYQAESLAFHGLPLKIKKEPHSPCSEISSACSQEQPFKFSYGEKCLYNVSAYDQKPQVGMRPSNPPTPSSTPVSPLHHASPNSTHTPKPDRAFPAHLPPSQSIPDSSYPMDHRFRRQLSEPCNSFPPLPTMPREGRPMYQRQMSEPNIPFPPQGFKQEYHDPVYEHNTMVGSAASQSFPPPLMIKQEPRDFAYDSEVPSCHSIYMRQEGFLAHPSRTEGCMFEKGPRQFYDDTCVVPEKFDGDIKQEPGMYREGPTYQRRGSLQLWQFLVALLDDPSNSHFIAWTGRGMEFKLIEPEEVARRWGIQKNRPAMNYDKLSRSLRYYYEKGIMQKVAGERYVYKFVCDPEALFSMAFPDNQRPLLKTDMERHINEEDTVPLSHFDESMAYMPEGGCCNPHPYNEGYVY
How it was run: as §1

Sequence: GCGATG
- binding signal [1]: 1.22 fold enrichment (6-mer frequency, TF over GST control)
- binding signal [2]: 1.25 fold enrichment (6-mer frequency, TF over GST control)
- binding signal [3]: 1.08 fold enrichment (6-mer frequency, TF over GST control)
- binding signal [4]: 1.07 fold enrichment (6-mer frequency, TF over GST control)
- binding signal [5]: 1.21 fold enrichment (6-mer frequency, TF over GST control)
- binding signal [6]: 1.2 fold enrichment (6-mer frequency, TF over GST control)
- binding signal [7]: 1.25 fold enrichment (6-mer frequency, TF over GST control)
- binding signal [8]: 1.26 fold enrichment (6-mer frequency, TF over GST control)
- binding signal [9]: 1.03 fold enrichment (6-mer frequency, TF over GST control)
- binding signal [10]: 1.15 fold enrichment (6-mer frequency, TF over GST control)
